# Measured values as given in the antibiotic and cytotoxicity screens of Wong et al. (2023).
# Among all 39,000 compounds or so, about 3,300 (8.5%) were called active. This is one part of a sample in which actives are shown more often than they occur.
# Tested on: HepG2
# Test: cytotoxicity call (relative viability < 0.9)
# Conditions: 10 µM
row,Structure (SMILES),cytotoxicity call
1,C[C@@H]1CN([C@@H](C)CO)C(=O)CCCn2cc(nn2)CO[C@H]1CN(C)C(=O)Nc1ccc2c(c1)OCCO2,inactive
2,OCC1OC(OC2C(CO)OC(O)C(O)C2O)C(O)C(O)C1O (configuration not stated),inactive
3,Cc1cc(C)n(-c2nc(=O)cc(C)[nH]2)n1,inactive
4,C[C@@H]1CN([C@@H](C)CO)C(=O)Cc2cc(NC(=O)Nc3ccc(C(F)(F)F)cc3)ccc2O[C@@H]1CN(C)S(=O)(=O)c1ccc(Cl)cc1,active
5,CC(C)NC(=O)Nc1ccc2c(c1)C(=O)N([C@H](C)CO)C[C@H](C)[C@H](CN(C)Cc1ccc(C(=O)Nc3ccccc3N)cc1)OCCCC[C@@H](C)O2,inactive
6,C[C@@H]1CN([C@H](C)CO)C(=O)c2cccc(NC(=O)C3CCOCC3)c2O[C@@H]1CN(C)Cc1ccc(C(=O)O)cc1,inactive
7,C[C@H](CO)N1C[C@H](C)[C@@H](CN(C)CC2CCCCC2)OCCCC[C@H](C)Oc2ccc(NC(=O)Nc3ccc4c(c3)OCO4)cc2C1=O,inactive
8,C[C@@H]1CN([C@H](C)CO)C(=O)CCCn2cc(nn2)CO[C@H]1CN(C)C(=O)Nc1cccc(C(F)(F)F)c1,inactive
9,C[C@@H]1CCCCO[C@H](CN(C)Cc2ccc(Cl)c(Cl)c2)[C@@H](C)CN([C@@H](C)CO)C(=O)c2cc(NC(=O)CCC(F)(F)F)ccc2O1,inactive
10,C[C@@H]1CN([C@@H](C)CO)C(=O)c2cc(NS(=O)(=O)c3ccccc3)ccc2O[C@@H](C)CCCCO[C@H]1CN(C)Cc1ccc(C(F)(F)F)cc1,inactive
11,Cc1ccc(S[C@H](C)C(=O)c2ccc(C)c(Cl)c2)cc1,inactive
12,O=C1CCc2ccc(OCCCCN3CCN(c4cccc(Cl)c4Cl)CC3)cc2N1,active
13,CC(C)NC(=O)Nc1ccc2c(c1)C(=O)N([C@H](C)CO)C[C@@H](C)[C@H](CN(C)C(=O)Nc1ccc(C(F)(F)F)cc1)OCCCC[C@H](C)O2,inactive
14,CC(C)CN1C[C@H](C(=O)O)CC1=O,inactive
15,Cc1ccc(S(=O)(=O)Nc2ccc3c(c2)C(=O)N([C@@H](C)CO)C[C@@H](C)[C@H](CN(C)C(=O)C2CCCCC2)OCCCC[C@@H](C)O3)cc1,inactive
16,CCCNC(=O)C[C@H]1CC[C@@H]2[C@@H](COc3ccc(NC(=O)c4ccc5c(c4)OCO5)cc3C(=O)N2C)O1,active
17,C[C@@H]1O[C@@H](O)[C@H](O)[C@H](O)[C@H]1O,inactive
18,Cc1ccc(S(=O)(=O)Nc2ccc3c(c2)C(=O)N([C@@H](C)CO)C[C@@H](C)[C@@H](CN(C)C(=O)Nc2ccc(C(F)(F)F)cc2)OCCCC[C@H](C)O3)cc1,inactive
19,O=C(C[C@H]1CC[C@H]2[C@@H](COC[C@@H](O)CN2C(=O)c2ccccc2)O1)N1CCOCC1,inactive
20,O=c1[nH]c2ccc(F)cc2nc1O,inactive
21,C[C@H](CO)N1C[C@H](C)[C@@H](CN(C)S(=O)(=O)c2cn(C)cn2)Oc2c(NC(=O)c3nc4ccccc4s3)cccc2C1=O,inactive
22,Cc1ccc2c(Br)cc(Br)c(OC(=O)c3ccccc3)c2n1,active
23,CN1C(=O)c2cc(NC(=O)Cc3cccs3)ccc2OC[C@@H]2O[C@@H](CC(=O)NCCCN3CCOCC3)CC[C@H]21,inactive

row,Structure (SMILES),cytotoxicity call
1,O=C1c2c(O)cccc2Cc2cccc(O)c21,inactive
2,Cc1ccc(S(=O)(=O)Nc2ccc3c(c2)C(=O)N([C@H](C)CO)C[C@@H](C)[C@@H](CN(C)CC2CCCCC2)OCCCC[C@H](C)O3)cc1,active
3,C[C@H]1CN([C@@H](C)CO)C(=O)Cc2cc(NC(=O)CCCCCC(=O)Nc3ccccc3N)ccc2O[C@H]1CN(C)Cc1ccc(-c2ccccc2)cc1,active
4,C[C@@H]1CN([C@@H](C)CO)C(=O)c2cc(NC(=O)Nc3ccccc3)ccc2O[C@@H](C)CCCCO[C@@H]1CN(C)Cc1ccccc1,inactive
5,C[C@H](CO)N1C[C@H](C)[C@H](CN(C)S(=O)(=O)c2ccccc2)Oc2c(NC(=O)c3cnccn3)cccc2C1=O,inactive
6,COc1cc(OC)c([C@@H]2c3c(n(C)c(=O)n(C)c3=O)N=C3COC(=O)C32)cc1OC (some centres not stated),inactive
7,C[C@H](CO)N1C[C@H](C)[C@@H](CN(C)C(=O)Nc2ccc(C(F)(F)F)cc2)OCCCC[C@H](C)Oc2ccc(NS(C)(=O)=O)cc2C1=O,inactive
8,C[C@H]1CCCCO[C@@H](CN(C)CC2CC2)[C@@H](C)CN([C@@H](C)CO)C(=O)c2cc(NC(=O)Nc3ccc(F)cc3)ccc2O1,inactive
9,CCS(=O)(=O)NCC[C@H]1CC[C@H](NC(=O)Cc2ccccn2)[C@@H](CO)O1,inactive
10,COc1ccc2c3c([nH]c2c1)[C@H](CO)N(C[C@]13CCN(CC1)CC1CCCC1)C(=O)Nc1cccc(c1)F,active
11,c1ccc(Oc2ccncc2)cc1,inactive
12,COc1ncc(-c2ccc3c(Nc4cc(Oc5cc(F)cc(F)c5)cc(C(=O)O)c4)c(S(=O)(=O)NC4CC4)cnc3c2)c(OC)n1,inactive
13,Cc1noc(C)c1S(=O)(=O)N(C)C[C@@H]1OCc2cn(nn2)CCCC(=O)N([C@@H](C)CO)C[C@H]1C,inactive
14,C[C@@H]1CN([C@@H](C)CO)C(=O)c2cccc(NC(=O)Nc3ccccc3)c2O[C@@H]1CN(C)Cc1ccc(C(F)(F)F)cc1,inactive
15,C[C@@H]1CN([C@@H](C)CO)C(=O)c2cccc(NC(=O)Nc3ccc(C(F)(F)F)cc3)c2O[C@@H]1CN(C)Cc1ccc(-c2ccccc2)cc1,inactive
16,C[C@H]1CN([C@@H](C)CO)C(=O)c2cccc(NC(=O)NC3CCCCC3)c2O[C@H]1CN(C)Cc1ccc(C(=O)Nc2ccccc2N)cc1,inactive
17,C[C@@H]1CCCCO[C@H](CN(C)S(C)(=O)=O)[C@@H](C)CN([C@H](C)CO)C(=O)c2cc(NS(=O)(=O)c3ccccc3)ccc2O1,inactive
18,C[C@H]1CN([C@@H](C)CO)C(=O)Cc2cc(NC(=O)Cc3cn(C)c4ccccc34)ccc2O[C@H]1CN(C)Cc1ccc(-c2ccccc2)cc1,inactive
19,Cc1ccc(S(=O)(=O)Nc2ccc3c(c2)C(=O)N([C@@H](C)CO)C[C@H](C)[C@H](CN(C)Cc2ccc(C(F)(F)F)cc2)OCCCC[C@H](C)O3)cc1,inactive
20,Cc1ccc(NC(=O)c2cc(=O)[nH]c(=O)[nH]2)cc1,inactive
21,COCCOC(=O)N1C(=O)[C@@]2(c3cc(C#CCC(C(=O)OC)C(=O)OC)ccc31)[C@H](C(=O)NC[C@H](O)c1ccccc1)[C@H]1C(=O)O[C@H](c3ccccc3)[C@H](c3ccccc3)N1[C@@H]2c1ccc(OCCO)cc1,inactive
22,COc1ccc(NC(=O)Nc2ccc3c(c2)CC(=O)N([C@@H](C)CO)C[C@@H](C)[C@@H](CN(C)Cc2ccc(Cl)c(Cl)c2)O3)cc1,active
23,C[C@H]1CCCCO[C@H](CN(C)S(=O)(=O)c2ccccc2)[C@@H](C)CN([C@@H](C)CO)C(=O)c2cc(NC(=O)Nc3ccc4c(c3)OCO4)ccc2O1,active

row,Structure (SMILES),cytotoxicity call
1,C[C@@H]1CN([C@@H](C)CO)C(=O)c2cccc(NC(=O)c3ccncc3)c2O[C@@H]1CN(C)S(=O)(=O)c1ccccc1,active
2,C[C@H](CO)N1C[C@H](C)[C@H](CN(C)Cc2ccc(Oc3ccccc3)cc2)Oc2ccc(NC(=O)Nc3cccc4ccccc34)cc2C1=O,active
3,COc1ccccc1CNC(=O)C[C@H]1C[C@H]2c3cc(NC(=O)Nc4ccc(C(F)(F)F)cc4)ccc3O[C@H]2[C@H](CO)O1,inactive
4,COc1ccc(C#Cc2ccc3c(c2)[C@]2(C(=O)N3)[C@H](c3ccc(OCCO)cc3)N3[C@H](c4ccccc4)[C@H](c4ccccc4)OC(=O)[C@H]3[C@@H]2C(=O)NC[C@H](O)c2ccccc2)cc1,inactive
5,CCCN(C)C[C@@H]1OCCCC[C@@H](C)Oc2ccc(NS(=O)(=O)c3ccc(Cl)cc3)cc2C(=O)N([C@H](C)CO)C[C@@H]1C,inactive
6,CCCCCOc1ccc(-c2cc(-c3ccc(C(=O)N[C@H]4C[C@@H](O)[C@@H](O)NC(=O)[C@H]5[C@@H](O)[C@@H](C)CN5C(=O)[C@H]([C@@H](O)CC(N)=O)NC(=O)[C@H]([C@@H](O)[C@@H](O)c5ccc(O)c(OS(=O)(=O)O)c5)NC(=O)[C@H]5C[C@@H](O)CN5C(=O)[C@H]([C@@H](C)O)NC4=O)cc3)no2)cc1,inactive
7,O=C(O)[C@@H](O)c1ccccc1,inactive
8,COc1ccc(CN(C)C[C@@H]2OCCCC[C@@H](C)Oc3ccc(NS(=O)(=O)c4cccs4)cc3C(=O)N([C@H](C)CO)C[C@H]2C)cc1,inactive
9,C[C@@H]1CCCCO[C@H](CN(C)Cc2ccc(C(F)(F)F)cc2)[C@@H](C)CN([C@H](C)CO)C(=O)c2cc(NC(=O)Nc3ccc4c(c3)OCO4)ccc2O1,active
10,CCOC(=O)[C@@](C)(N)Cc1ccc(O)c(O)c1,inactive
11,C[C@H](CO)N1C[C@H](C)[C@H](CN(C)C(=O)Nc2ccc(C(F)(F)F)cc2)Oc2c(NC(=O)Nc3ccc(F)cc3)cccc2C1=O,inactive
12,Nc1ccccc1S(N)(=O)=O,inactive
13,COc1ccccc1CNC(=O)C[C@H]1C[C@@H]2c3cc(NC(=O)c4ccc5c(c4)OCO5)ccc3O[C@@H]2[C@H](CO)O1,inactive
14,C[C@@H]1CCCCO[C@H](CN(C)Cc2ccc3c(c2)OCO3)[C@H](C)CN([C@H](C)CO)C(=O)c2cc(NC(=O)c3ccccc3)ccc2O1,inactive
15,CC(C)NC(=O)N(C)C[C@@H]1Oc2ccc(NC(=O)Nc3ccc4c(c3)OCO4)cc2C(=O)N([C@H](C)CO)C[C@H]1C,inactive
16,C[C@H](CO)N1C[C@H](C)[C@H](CN(C)Cc2ccc(C(F)(F)F)cc2)Oc2c(NC(=O)c3ccc(-c4nccs4)cc3)cccc2C1=O,inactive
17,CC(C)CC#Cc1ccc2c(c1)O[C@H](CN(C)C(=O)Cc1ccncc1)[C@H](C)CN([C@@H](C)CO)S2(=O)=O,inactive
18,Cc1ccc(S(=O)(=O)Nc2cccc3c2O[C@@H](CN(C)Cc2ccc(Oc4ccccc4)cc2)[C@H](C)CN([C@H](C)CO)C3=O)cc1,inactive
19,C[C@H](CO)N1C[C@H](C)[C@H](CN(C)Cc2ccc(-c3ccccc3)cc2)Oc2ccc(NC(=O)Cc3cn(C)c4ccccc34)cc2C1=O,active
20,COc1ccc(S(=O)(=O)Nc2ccc3c(c2)C(=O)N([C@@H](C)CO)C[C@@H](C)[C@H](CN(C)C(=O)Nc2ccc(C(F)(F)F)cc2)OCCCC[C@H](C)O3)cc1,inactive
21,C[C@H]1CCCCO[C@H](CN(C)C(=O)Nc2ccc(C(F)(F)F)cc2)[C@@H](C)CN([C@@H](C)CO)C(=O)c2cc(NC(=O)Nc3ccc(C(F)(F)F)cc3)ccc2O1,active
